# Sampled rows, rich in hits. Any-hit rate of the full collection: about 1.2%.
# HttQ103 aggreg: qHTS Multiplex Assay to Identify Dual Action Probes in a Cell Model of Huntington: Aggregate Formation (GFP). PC12 HttQ103-GFP aggregates, Acumen cytometry, 40 h. Potency, µM (highest dose often 46.1 µM), without a hit: top-dose activity change, negative = inhibition, most hits filed as inhibitors. hit rate 1.1% among 220,000. AID 1688, 2009; further: potency means the concentration at half of the fitted maximal effect; on the % scale 0 is the no-effect control and ±100 the full control effect; nearly all actives have a fitted effect of over 60% in size
#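 PC12 cells with ecdysone-inducible HTT exon1 Q103-GFP, induced by 100 nM tebufenozide, given compounds in a concentration series. GFP aggregates (1–25 um, 6 SD above background) counted in lysates by laser-scanning cytometry, 488 nm excitation.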
# GLA inh pH 4.5: qHTS Assay for Inhibitors of Human alpha-Galactosidase at pH 4.5 | 230,000 tested, under 10 active | purified enzyme, 4-MU-alpha-Gal fluorescence, pH 4.5 | activity change, negative = inhibition, % at 105 µM;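 further: 0% = full activity with enzyme and -100% = basal without enzyme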
# ERK EGF inh: qHTS Assay for Inhibitors of the ERK Signaling Pathway using a Homogeneous Screening Assay; Stimulation with EGF; hit rate 0.41% among 130,000; AID 1454, 2008; HEK293-V1b, EGF-stimulated phospho-ERK AlphaScreen; Potency, µM (titrated, usually from 11.5 µM), for the others: at the highest dose activity change, negative = inhibition, most hits filed as inhibitors;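 further: potency means the concentration at half of the fitted maximal effect; plate controls were stimulated vehicle wells for no effect and unstimulated vehicle basal for full effect; nearly all actives have a fitted effect of over 55% in size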
#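 Cell line HEK293 (stable V1b), low serum overnight. Pretreatment: compound 30 min, 37C. EGF 25 nM, 5 min. Detection: SureFire AlphaScreen, 5 h RT. AC50 via standard Hill equation.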
# GLA spleen mod: qHTS Assay for Inhibitors and Activators of Human alpha-Galactosidase From Spleen Homogenate | Alpha-galactosidase A (Homo sapiens), P06280 | human spleen homogenate, 4MU-alpha-Gal fluorescence, 40 min | Potency, µM (doses to about 80 µM), for the others: at the top dose activity change, negative = inhibition, most hits filed as inhibitors | hit rate 0.008% among 240,000 | AID 2107, 2009;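 further: potency means the concentration at half of the fitted maximal effect; 0% = enzyme with vehicle and -100% = no enzyme basal signal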
# Target sequence (P06280 32-429 limits assumed): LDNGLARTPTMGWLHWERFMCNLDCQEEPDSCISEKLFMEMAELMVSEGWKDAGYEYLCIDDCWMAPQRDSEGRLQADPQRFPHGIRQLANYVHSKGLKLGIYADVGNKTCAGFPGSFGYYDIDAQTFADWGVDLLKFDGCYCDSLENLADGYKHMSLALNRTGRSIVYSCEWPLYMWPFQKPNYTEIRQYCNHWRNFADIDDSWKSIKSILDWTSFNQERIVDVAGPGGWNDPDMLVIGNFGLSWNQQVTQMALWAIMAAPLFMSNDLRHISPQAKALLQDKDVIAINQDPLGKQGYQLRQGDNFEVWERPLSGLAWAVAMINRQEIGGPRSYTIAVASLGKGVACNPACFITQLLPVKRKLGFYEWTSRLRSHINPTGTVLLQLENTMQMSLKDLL
#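 Human spleen homogenate (1 ug) was the enzyme source, with 4-methylumbelliferyl-alpha-D-galactopyranoside (1 mM final) in pH 5.0 citrate buffer with 0.01% Tween-20. Compounds were titrated; after 40 min at 37C, NaOH/glycine stop, 4-MU fluorescence read; AC50 from Hill fits.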
# HTT cytoprotect: qHTS Multiplex Assay to Identify Dual Action Probes in a Cell Model of Huntington: Cytoprotection (ATP); AID 1471, 2008; PC12 HTT-Q103 induced, cytoprotection, ATP luminescence, 40 h; Potency, µM (doses to about 56.4 µM), for the others: cytoprotection (ATP increase), actives largely listed as activators; hit rate 0.14% among 230,000; further: potency means the concentration at half of the fitted maximal effect; % of control where 0% means no effect; nearly all actives have a fitted effect of over 45% in size
#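 Cells were plated at 1500 per well in phenol red-free DMEM with 5% equine and 5% calf serum. Tebufenozide (100 nM final) and compounds were added, then ATPlite reagent, and luminescence was read.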
# Numbers without * were called inactive; ? = inconclusive; / = not tested or not shown; [ ] = another dose, or the depositor's remark. The call rests on the fitted dose curve; in most records, active means well fitted curve in the direction sought with a large enough effect; inconclusive means small, poorly fitted or top-dose-only effect, or another doubt; inactive means no such curve, though single readings can be large; an effect the other way counts as inactive or inconclusive.
SMILES,HttQ103 aggreg,GLA inh pH 4.5,ERK EGF inh,GLA spleen mod,HTT cytoprotect
COc1ccc2c(c1)OC[C@H]1c3cc4c(cc3O[C@@H]21)OCO4,/,1,?,-10%,-59%
CCC[C@@H]1NC(=O)[C@@H](NC(C)=O)CSSC[C@@H](C(N)=O)NC(=O)CNC(=O)[C@H](Cc2c[nH]c3ccccc23)NC(=O)[C@H](CCCN=C(N)N)NC(=O)[C@H](Cc2ccc3ccccc3c2)NC(=O)[C@H](Cc2cnc[nH]2)NC(=O)[C@H](CCCN=C(N)N)NC1=O,/,/,/,0%,/
COC1=C(Nc2ccc(OC)cc2)C(=O)c2ccccc2C1=O,13µM*,-14,13µM*,4%,-15%[10 µM]
CC1=CC(C)(C)Nc2ccc(OC(=O)C(C)N3C(=O)c4ccccc4C3=O)cc21 (centres undefined),2%[9.22 µM],-5,/,-3%,-13%[10 µM]
C=CCNc1nc(-c2sc(NC(C)=O)nc2C)cs1,13µM*,-1,/,4%,-34%
Cc1cccc(-n2c(C)n[nH]c2=S)c1,12%,10,/,-21%,3.5µM*
CS(=O)(=O)c1cccc(C(=O)NCc2ccccc2)c1,-1%,-1,/,-13%,-18%[10 µM]
C[C@H]1C(=O)N(S(=O)(=O)c2ccccc2[N+](=O)[O-])[C@H]1c1ccc(-c2ccccc2)cc1,/,/,/,3%,/
CCCCOc1ncnc2c1[nH]c1ccc(F)cc12,3.2µM*,3,/,-11%,-64%[0.074 µM]
O=C1C2=CC[C@H]3C(=O)N(Cc4ccccc4)C(=O)[C@@H]3[C@@H]2[C@H](O)[C@@H]2O[C@H]12,/,/,/,-14%[17.5 µM],?
O=C(c1cncc(Br)c1)N1CCc2ccccc2C1,10µM*,-3,/,-1%,14%[10 µM]
CCOC(=O)c1oc2ccc(S(=O)(=O)n3nc(-c4ccc(OC)cc4)cc3N)cc2c1C,3%,9,6%,-3%,16%
COc1ccc(-c2nn(-c3ccccc3)cc2/C=N/NC(=O)c2ccc(Br)o2)cc1,3.5µM*,2,/,-6%,-40%
Clc1ccc(C[n+]2cc(-c3ccccc3)n3c2CCCCC3)c(Cl)c1,11µM*,3,-3%,-10%,-48%[10 µM]
CC1=CC(C)(C)Nc2ccc(OC(=O)CN3C(=O)CCC3=O)cc21,6.3µM*,-8,/,1%,-89%
CC1CCN(S(=O)(=O)c2ccc3c(c2)oc(=O)n3CC(=O)NCc2ccc3c(c2)OCO3)CC1,8.9µM*,-6,/,7%,-2%
Cc1onc(-c2ccccc2)c1C(=O)Nc1cccc(OC(C)C)c1,-8%,-10,/,3%,12%
O=C(CSc1c(Cl)cccc1Cl)N1CCC(c2nc3ccccc3s2)CC1,11µM*,0,/,1%,-53%
CC(Oc1ccc(Br)cc1)c1nc2c3ccccc3nc(=S)n2[nH]1 (centres undefined),8.9µM*,12,?,4%,-70%
COc1ccc(C(=O)[C@]2(C)C=C(c3ccc(OC)cc3)[C@H](C)C2)cc1,/,0,0%,-1%,35µM*
COC(=O)c1c(C)n(-c2ccc(OC)cc2)c2ccc(O)cc12,11µM*,0,/,8%,-15%
Cc1ccccc1N=Nc1ccc(O)c2ncccc12,2.5µM*,-8,?,6%,-50%[10 µM]
CCCc1cc2c(c(=O)o1)C(O)C1OC1C2=O (centres undefined),/,/,/,-2%[17.5 µM],-62%[10 µM]
Cc1ccccc1C(=O)N1CCN(c2ccc(NC(=O)c3ccco3)cc2Cl)CC1,13µM*,2,/,2%,-25%[10 µM]
CCCCCCCCCCN1CCOCCOCCN(CCCCCCCCCC)CCOCCOCC1,/,/,/,8%,/
SMILES,HttQ103 aggreg,GLA inh pH 4.5,ERK EGF inh,GLA spleen mod,HTT cytoprotect
CC(C)(C)c1cc(C(=O)/C=C/c2ccc(C(=O)O)cc2)cc(C(C)(C)C)c1,/,-6,?,-8%,2.5µM*
NC1C(O)OC(CO)[C@@H](O)[C@@H]1O[C@H]1O[C@@H](C(=O)O)C(O)C(O)C1O (some centres undefined),/,-7,23%,-13%,/
CC[n+]1c(/C=C/c2c[nH]c3ccccc23)ccc2cc(C)ccc21,8.9µM*,-7,?,7%,-137%
COc1cccc(-n2nc(C(N)=O)c(O)cc2=O)c1,2%,8,-3%,-5%,-15%
Cc1cc(C(C)(C)C)ccc1OCCCCN1CCCC1,-4%,-5,-4%,-2%,-4%[10 µM]
Cc1nc2cnc(Nc3ccccc3)nc2n(C2CC2)c1=O,/,/,/,2%,-24%
O=C1c2cccc(Sc3ccccc3)c2C(=O)c2c(Sc3ccccc3)cccc21,-2%[9.22 µM],-3,7.1µM*,6%,21%[10 µM]
Cc1cnc(CNc2cc(-c3ccccc3C)ncn2)cn1,/,/,/,0%,-22%
Cc1cnc(NC(=O)c2ccc(OCC3CCCO3)cc2)s1 (centres undefined),10%,3,-1%,3%,-169%
C=C(C)C(=O)OCCOC(=O)C(=C)C,/,/,/,4%,/
C=CCN1c2ccccc2[C@]23C[C@@H](C(=O)OC)N(S(=O)(=O)c4ccc(Br)cc4)C2=NC(C(=O)OC)=C(C(=O)OC)[C@H]13,/,7,/,2%[17.5 µM],7%[10 µM]
Fc1ccc(/C=N/N2CCOCC2)c(F)c1,-6%,-30,-5%,2%,0.71µM*
Cn1nc(C(F)(F)F)c(C#N)c1N1CCN(c2ccccc2)CC1,1.4µM*,1,/,3%,-11%
CCOC(=O)c1oc2ccc(S(=O)(=O)n3nc(-c4ccccc4)cc3N)cc2c1C,10µM*,-1,/,11%,-38%
CC(C)C[C@H](NC(=O)[C@H](CCCCN)NC(=O)[C@H](CCCNC(=N)N)NC(=O)[C@H](C)NC(=O)[C@H](CO)NC(=O)[C@H](CCCCN)NC(=O)[C@H](CCCNC(=N)N)NC(=O)[C@H](C)NC(=O)CNC(=O)[C@@H](NC(=O)[C@H](Cc1ccccc1)NC(=O)CNC(=O)CNC(=O)[C@@H](N)Cc1ccccc1)[C@@H](C)O)C(=O)N[C@@H](C)C(=O)N[C@@H](CC(N)=O)C(=O)N[C@@H](CCC(N)=O)C(=O)O,/,/,/,7%,/
COc1ccc(-c2cc3ccccc3n2CC(O)CN2CCCCC2)cc1 (centres undefined),-33%[9.22 µM],-1,-2%[57.5 µM],4%,-11%[10 µM]
COC(=O)C1C2CC3c4[nH]c5cc(OC)ccc5c4CCN3CC2CC(OC)C1OC (centres undefined),9%,/,/,/,-15%
O=C(O)CCCCn1cnc2c(=S)nc[nH]c21,/,/,/,/,-4%[10 µM]
CCCc1nc(SCC(=O)N2CCC(Cc3ccccc3)CC2)c2c(=O)n(C)c(=O)n(C)c2n1,25µM*,-6,/,-3%,-26%

# High-throughput results from PubChem.
